Our source for the growth values is PubChem BioAssay (NCI).

Test systems include HCT-15 colon; HT29 colon; SNB-75 CNS; SNB-19 CNS; U251 CNS; PC-3 prostate; SK-MEL-5 melanoma; UACC-62 melanoma; LOX IMVI melanoma; SK-MEL-28 melanoma; SK-MEL-2 melanoma; EKVX NSCLC; SN12C renal; UO-31 renal; TK-10 renal; ACHN renal; CAKI-1 renal; A498 renal; CCRF-CEM leukemia; MOLT-4 leukemia.
Holding throughout (experiment): NCI-60 one-dose screen, 48 h (100 = growth as untreated, 0 = no growth, -100 = all killed)
What all share (conditions): 10 µM unless noted

The structures appear in SMILES notation. This is part of a sample that, as a whole, favours compounds with a hit. Of some 83,000 tested, about 20% had one in any assay.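 Note: values are percent growth. 100 is the growth of untreated cells, values between 100 and 0 indicate rising inhibition; between -100 and 0 indicates cell death.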 Values without a mark were called inactive. Calls of active or inactive are those of the source. Rule for the calls: active = growth percent below 10; inactive = the rest.

For the compound `CC(=O)N(C)C1CCc2c(sc(NC(=O)c3ccc(C(C)(C)C)cc3)c2C(N)=O)C1` (stereo not given), the growth in the experiment with HCT-15 colon is 57.1%; in the experiment with HT29 colon, 77.7%; in the experiment on SNB-75 CNS it was 39.2%; with SNB-19 CNS, 74.7%; in the experiment with U251 CNS, 51.8%; in the experiment with PC-3 prostate it was 45.9%. For the same compound, the growth with SK-MEL-5 melanoma is 91.7%; in the experiment on UACC-62 melanoma, 85.7%; in the experiment on LOX IMVI melanoma, 29.5%; in the experiment on SK-MEL-28 melanoma it was 80%; in the experiment with SK-MEL-2 melanoma it was 103%; in the experiment with EKVX NSCLC, 75.5%. The growth with SN12C renal is 71.1%; in the experiment with UO-31 renal, 89%; in the experiment with TK-10 renal it was 106%; with ACHN renal, 97.7%; in the experiment on CAKI-1 renal, 64.8%; in the experiment on A498 renal, 80%. In addition, the growth with CCRF-CEM leukemia is 69.3%; with MOLT-4 leukemia it was 75.2%.
For the compound `COc1cc(-c2nn(C(C)(C)C)cc2-c2ccnc(NCCCNS(=O)(=O)c3cccc(F)c3)n2)ccc1Cl`, the growth was 63.7% with HCT-15 colon; 65.1% with HT29 colon; 46.2% in the experiment with SNB-75 CNS; 93.4% with SNB-19 CNS; 88.3% in the experiment with U251 CNS; 51.3% with PC-3 prostate. Besides, the growth is 81.8% in the experiment with SK-MEL-5 melanoma; 69.2% in the experiment on UACC-62 melanoma; 67.2% in the experiment with LOX IMVI melanoma; 91.6% in the experiment on SK-MEL-28 melanoma; 85.8% with SK-MEL-2 melanoma; 40.6% in the experiment with EKVX NSCLC. Further, the growth in the experiment with SN12C renal is 58.6%; in the experiment on UO-31 renal it was 42.9%; with TK-10 renal, 68.2%; with ACHN renal, 83.4%; with CAKI-1 renal, 25.7%; in the experiment on A498 renal, 34.4%. Besides, the growth with MOLT-4 leukemia is 44%.
For the compound `CS(=O)(=O)Nc1cc(-c2ccc3ncc(C#N)c(Nc4cccc(Cl)c4F)c3c2)cnc1Cl`, the growth is 8.27% (active) with HCT-15 colon; 2.88% (active) with HT29 colon; 47.9% in the experiment on SNB-75 CNS; 5.43% (active) in the experiment with SNB-19 CNS; -8.19% (active) with U251 CNS; -16.3% (active) with PC-3 prostate. Further, the growth with SK-MEL-5 melanoma was -89.9% (active); with UACC-62 melanoma, -32% (active); in the experiment on LOX IMVI melanoma it was -62.2% (active); in the experiment with SK-MEL-28 melanoma it was 2.61% (active); in the experiment on SK-MEL-2 melanoma it was -71.3% (active); in the experiment with EKVX NSCLC, -5.3% (active). Moreover, the growth in the experiment on SN12C renal is 16.1%; in the experiment with UO-31 renal, -16.1% (active); in the experiment on TK-10 renal, -31% (active); with ACHN renal, 12.7%; in the experiment on CAKI-1 renal, -5.21% (active); in the experiment with A498 renal, -50.9% (active). Moreover, the growth in the experiment on CCRF-CEM leukemia is 2.5% (active); in the experiment with MOLT-4 leukemia, -11.1% (active).
Regarding `CS(=O)(=O)Nc1cc(-c2ccc3ncc(C#N)c(NCc4ccccc4O)c3c2)cnc1Cl`, the growth in the experiment on HCT-15 colon was 8.71% (active); in the experiment on HT29 colon, 15.5%; in the experiment with SNB-75 CNS, 32.3%; in the experiment with SNB-19 CNS, 11.9%; with U251 CNS it was 13.6%; in the experiment with PC-3 prostate, 9.68% (active). For the same compound, the growth with SK-MEL-5 melanoma was -90.3% (active); in the experiment with UACC-62 melanoma it was -25.3% (active); with LOX IMVI melanoma, -34.5% (active); in the experiment on SK-MEL-28 melanoma, 5.12% (active); in the experiment with SK-MEL-2 melanoma, -38.3% (active); in the experiment with EKVX NSCLC, 4.89% (active). Further, the growth is 17.1% in the experiment on SN12C renal; 3.5% (active) in the experiment with UO-31 renal; -6.17% (active) in the experiment with TK-10 renal; 12.4% with ACHN renal; -1.29% (active) with CAKI-1 renal; -41% (active) in the experiment with A498 renal. Moreover, the growth in the experiment on CCRF-CEM leukemia was 19.9%; in the experiment on MOLT-4 leukemia, -0.509% (active).
On to `Nc1nc(Nc2ccccc2SSc2ccccc2Nc2nc(N)nc(-c3ccc4ccccc4c3)n2)nc(-c2ccc3ccccc3c2)n1`, for which the growth in the experiment on HCT-15 colon is 66.9%; in the experiment with HT29 colon it was 102%; with SNB-75 CNS it was 45.9%; with SNB-19 CNS, 92.9%; in the experiment with U251 CNS, 45.7%; with PC-3 prostate, 45.5%. The growth was 92.3% in the experiment on SK-MEL-5 melanoma; 85% with UACC-62 melanoma; -70.7% (active) with LOX IMVI melanoma; 102% in the experiment on SK-MEL-28 melanoma; 99.4% in the experiment with SK-MEL-2 melanoma; 44.7% in the experiment on EKVX NSCLC. Moreover, the growth is 70% in the experiment on SN12C renal; -19.1% (active) with UO-31 renal; 117% with TK-10 renal; 69.5% with ACHN renal; 35% in the experiment on CAKI-1 renal; 94% with A498 renal. In the experiment with MOLT-4 leukemia, the growth is 62.5%.
On to `Cc1c(F)cc(C(N)=O)cc1NCC(=O)Nc1ccc([N+](=O)[O-])cc1`, for which the growth is 94% in the experiment on HCT-15 colon; 105% with HT29 colon; 47.2% in the experiment on SNB-75 CNS; 98.5% in the experiment on SNB-19 CNS; 109% in the experiment with U251 CNS; 89.5% in the experiment on PC-3 prostate. The growth is 95.7% in the experiment on SK-MEL-5 melanoma; 84.2% with UACC-62 melanoma; 84.1% with LOX IMVI melanoma; 103% with SK-MEL-28 melanoma; 96.3% with SK-MEL-2 melanoma; 61.4% with EKVX NSCLC. The growth in the experiment with SN12C renal is 73.2%; in the experiment on UO-31 renal it was 56.7%; with TK-10 renal, 62.6%; in the experiment on ACHN renal, 92.9%; in the experiment with CAKI-1 renal it was 62.3%; in the experiment with A498 renal, 22.9%. The growth with MOLT-4 leukemia is 105%.
On to `CCO/C=N/C1=C(C#N)C(c2ccc(OC)cc2)c2sc3c(CC)cccc3c2O1` (stereo not given), for which the growth with HCT-15 colon was 22.4%; in the experiment with HT29 colon, 13.1%; with SNB-75 CNS, -0.25% (active); in the experiment with SNB-19 CNS, 37.8%; in the experiment with U251 CNS, 27.3%; in the experiment with PC-3 prostate, 26.9%. In addition, the growth in the experiment with SK-MEL-5 melanoma was 17.6%; with UACC-62 melanoma, 27.6%; in the experiment with LOX IMVI melanoma, 26%; in the experiment with SK-MEL-28 melanoma, 67.2%; in the experiment with SK-MEL-2 melanoma, 41.4%; in the experiment on EKVX NSCLC it was 47.5%. The growth was 43.6% in the experiment with SN12C renal; 48.1% in the experiment on UO-31 renal; 69.3% in the experiment with TK-10 renal; 46.8% in the experiment with ACHN renal; 50% in the experiment on CAKI-1 renal; 6.97% (active) with A498 renal. Moreover, the results for the growth in the experiment on CCRF-CEM leukemia and with MOLT-4 leukemia were 22.4% and 26.8%, respectively.
With `NS(=O)(=O)c1ccc(Nc2nc(SCc3ccccc3)nc3ccccc23)cc1`, the growth with HCT-15 colon is 39.1%; in the experiment with HT29 colon, 41%; with SNB-75 CNS it was 70.5%; in the experiment on SNB-19 CNS, 78.2%; with U251 CNS, 60.1%; with PC-3 prostate, 54.1%. The growth with SK-MEL-5 melanoma is 49.8%; in the experiment with UACC-62 melanoma, 70%; in the experiment on LOX IMVI melanoma it was 52.3%; in the experiment with SK-MEL-28 melanoma it was 91.6%; with SK-MEL-2 melanoma, 92.4%; with EKVX NSCLC, 77.7%. Also, the growth is 65.1% in the experiment on SN12C renal; 46.9% in the experiment with UO-31 renal; 81.5% in the experiment with TK-10 renal; 62% in the experiment with ACHN renal; 49.1% in the experiment on CAKI-1 renal; 41.8% with CCRF-CEM leukemia.
